# PTHR1 agonist: qHTS for PTHR1 Agonists: Primary Screen | Parathyroid hormone/parathyroid hormone-related peptide receptor (Homo sapiens), Q03431 | HEK293 GP2 PTHR1 cells, GloSensor cAMP luminescence, 1 h | Potency, µM (titrated, usually from 115 µM), without a hit: top-dose activation, actives largely listed as activators | hit rate 0.075% among 410,000 | AID 743266, 2014; note: potency is the fitted concentration of half-maximal effect; nearly all actives have a fitted effect of over 55% in size
#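 HEK-293-derived GP2 cells expressing PTHR1 and a GloSensor cAMP reporter, 3,000/well, plated overnight, given luciferin plus IBMX (each 0.5 mM as added) for 1 h at 37 °C, then compound for 1 h at 37 °C. Luminescence was read after 15 min at room temperature.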
# GLP-1R inv ag: qHTS of GLP-1 Receptor Inverse Agonists (Inhibition Mode). Glucagon-like peptide 1 receptor (Homo sapiens), P43220. HEK293 GLP-1R CRE-luciferase, luminescence, 24 h; GLP-1R form is constitutively active. Potency, µM (highest dose often 38.3 µM), for inactives: top-dose activity change, negative = inhibition, most hits filed as inhibitors. hit rate 1.6% among 410,000. AID 624417, 2012; note: potency is the fitted concentration of half-maximal effect; % is set by controls: 0 for no effect and ±100 for the full control effect; nearly all actives have a fitted effect of over 55% in size
#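 Readout was luciferase luminescence, measured 12 min after detection reagent at room temperature. Beforehand, GLP-1R reporter HEK293 cells had sat 12 h, then received compounds for 24 hr at 37 deg C.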
# GLP1R cytotox: qHTS of GLP-1 Receptor Inverse Agonists: Cytotox Screen; HEK293 cAMP-luciferase reporter cells, luminescence, 24 h; Potency, µM (titrated, usually from 38.3 µM), without a hit: top-dose activity change, negative = inhibition, usual class: inhibitors; hit rate 0.13% among 410,000; AID 624418, 2012;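 note: loss of luciferase light is scored as toxicity; potency is the fitted concentration of half-maximal effect; % is set by controls: 0 for no effect and ±100 for the full control effect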
#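 Cells in DMEM/10% Nu serum/1% pen-strep, 1536-well format. Pre-incubated 12 h, dosed with 23 nL compound, incubated a further 24 h. Luciferase detection, 12 min at room temp, luminescence.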
# GLP1R ag: qHTS of GLP-1 Receptor Agonists | HEK293 GLP-1R CRE-luciferase, luminescence, 4-6 h; cells express a hypersensitive GLP-1R form | Glucagon-like peptide 1 receptor (Homo sapiens), P43220 | hit rate 0.007% among 380,000 | Potency, µM (titrated, usually from 45.6 µM), without a hit: at the top dose activation, actives largely listed as activators | AID 624172, 2012; note: potency is the fitted concentration of half-maximal effect; % of control where 0% means no effect
# TRHR ag: qHTS for Small Molecule Agonists and Allosteric Enhancers of Human TRH Receptor: Primary Screen for Agonists; TRHR cells, calcium flux fluo-8, FDSS agonist mode; activation, % at 2 µM; AID 493084, 2011; hit rate 0.18% among 360,000; Thyrotropin-releasing hormone receptor (Homo sapiens), P34981; in the data active = activation above about 30%; note: 0% is about no effect
# Target sequence (P34981 whole entry, looked up): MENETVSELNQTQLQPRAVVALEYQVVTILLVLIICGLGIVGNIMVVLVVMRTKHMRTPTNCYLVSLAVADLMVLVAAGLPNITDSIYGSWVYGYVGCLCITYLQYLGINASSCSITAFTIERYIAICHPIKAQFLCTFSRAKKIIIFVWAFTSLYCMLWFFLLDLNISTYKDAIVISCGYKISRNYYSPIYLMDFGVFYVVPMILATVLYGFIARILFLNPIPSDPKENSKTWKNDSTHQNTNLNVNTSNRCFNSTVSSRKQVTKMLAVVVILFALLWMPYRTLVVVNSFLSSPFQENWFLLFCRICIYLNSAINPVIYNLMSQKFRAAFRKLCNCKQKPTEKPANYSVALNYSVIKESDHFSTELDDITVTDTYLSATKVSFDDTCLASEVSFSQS
#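 Fluo-8-loaded TRHR cells; 10 s baseline, compound added, kinetic Ca2+ fluorescence read 1/s, agonist mode.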
# TRHR PAM: qHTS for Small Molecule Agonists and Allosteric Enhancers of Human TRH Receptor: Primary Screen for Enhancers; enhancement, % at 2 µM; TRHR cells, fluo-8 calcium fluorescence, EC20 TRH enhancement; hit rate 0.66% among 360,000; AID 493056, 2011; Thyrotropin-releasing hormone receptor (Homo sapiens), P34981; in the data active = enhancement above about 30%; note: 0% is about no effect
#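 TRHR-expressing cells loaded with fluo-8 calcium dye were read kinetically (ex 480/em 530) during compound addition, then stimulated with an EC20 of TRH (10 nM final). Enhancement of the Gq-mediated intracellular calcium response was scored.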
# Active calls of the source: *; i = inactive; ? = inconclusive; . = no result shown; [ ] = remark or other dose. Rows were chosen to be rich in hits. Some 2.4% of all compounds tested hit in one or more screens of this group. Unless noted, calls come from the whole dose curve; as a rule, active = well fitted curve in the direction sought with a large enough effect; inconclusive = small, poorly fitted or top-dose-only effect, or another doubt; inactive = no such curve, though single readings can be large; an effect the other way counts as inactive or inconclusive.
SMILES,PTHR1 agonist,GLP-1R inv ag,GLP1R cytotox,GLP1R ag,TRHR ag,TRHR PAM
COc1cc2[nH]c(=O)n(C3CCCCC3)c(=O)c2cc1OC,i,-2%,4%,-3%,0,1
Nc1nc(N)c(N=Nc2ccccc2)c(=O)[nH]1,i,43%,-35%,9%,.,.
O=C(CSc1ccc(Cl)cc1)c1ccco1,-25%[57.5 µM],-4%,3%,0%,0,36*
Cc1ccc2ccc(C(Nc3ccccc3)c3ccc(C(C)C)cc3)c(O)c2n1 (stereo not given),-49%,3.5µM*,-6%,.,.,.
CC1(C)Cc2c(sc(N)c2C#N)C(C)(C)N1,?,4%,-8%,9%,2,-1
COc1ccc(C(=O)NC(C(=O)N2CCN(C/C=C/c3ccccc3)CC2)C(C)C)cc1 (stereo not given),i,-23%,3%,-1%,.,.
COc1ccc(Nc2nc(NCC3CCCO3)c3ccccc3n2)c(OC)c1 (stereo not given),i,?,-2%,-3%,0,1
COc1ccc(Nc2nnc(SCC(=O)/C=C3/N(C)c4ccccc4C3(C)C)s2)cc1,-35%,11µM*,-23%,-2%,0,13
COc1cc(/C=C/C(=O)OCC(=O)NC(=O)NC(C)(C)C)cc(OC)c1OC,-10%,8%,-1%,8%,-2,3
CC(C)C[C@@H](CN1CCC[C@@H]1CN1C(=O)C(=O)NC[C@@H]1Cc1ccccc1)N1C[C@H](Cc2ccc(O)cc2)N(CC2CCCCC2)C(=O)C1=O,28%,?,-12%,-6%,.,.
COc1ccc(C(CCNCc2ccc(OC(C)C)cc2)c2ccccc2OC)cc1 (stereo not given),-33%,?,?,-7%,1,5
CC1Cn2c(C(=O)NCc3ccccc3Cl)cc3cccc(c32)S1 (stereo not given),i,11µM*,-7%,.,1,7
Cc1cc(Br)ccc1NC(=O)CN1C(=O)C2C3CC(c4ccccc4)C(C3)C2C1=O (stereo not given),-40%,10µM*,-14%,-8%,2,-5
CC(NCC(=O)Nc1cc(S(=O)(=O)N2CCOCC2)ccc1Cl)c1ccc(Cl)cc1Cl (stereo not given),-32%,5.6µM*,-16%,0%,0,-11
COc1ccc(NC(=O)/C(Cl)=C(/Cl)S(=O)Cc2ccccc2)cn1 (stereo not given),i,-7%,2.8µM*,-24%,0,1
Cc1cccc(-n2ncc3c(NC4CCCCC4)ncnc32)c1,-44%,?,-8%,6%,2,10
CCc1ccccc1NC(c1nnc(-c2cccc(F)c2)o1)c1ccc(F)cc1Cl (stereo not given),i,11µM*,-1%,.,0,-1
Cc1noc(C)c1COc1cccc(C(=O)NCc2cccc(Cl)c2)c1,-31%,?,-11%,1%,0,-5
COc1ccc(-c2csc3ncnc(N4CCN(c5ccccc5OC)CC4)c23)cc1,i,10µM*,-10%,13%,-1,1
CCCCNC(=O)C[C@@H]1C[C@@]2(C(=O)OCC)CCCC=C2N(CCc2ccc(OC)c(OC)c2)C1=O,-2%,1%,-8%,.,.,.
Cc1ccc2c(c1C)-c1c(ccc(C)c1C)C(=O)C2=O,-35%,0.79µM*,?,-5%,.,.
CC(C)[C@H](NC(=O)OCc1ccccc1)C(=O)NCc1ccccc1,i,-7%,1%,1%,0,-9
O=C(NCc1ccc2c(c1)OCO2)c1c(-c2ccccc2)sc2ccccc12,i,9%,10%,6%,.,.
Nn1c(COc2ccccc2)nnc1SCC(=O)O,-6%[57.5 µM],5%,69%,0%,1,4
CCCCCC(=O)Nc1nc(C)c(-c2csc(Nc3cc(OC)ccc3OC)n2)s1,45µM*,-3%,1%,0%,1,4
SMILES,PTHR1 agonist,GLP-1R inv ag,GLP1R cytotox,GLP1R ag,TRHR ag,TRHR PAM
CC(NC(=O)Cc1ccc(-c2ccccc2)cc1)c1ccccc1 (stereo not given),i,?,-11%,2%,1,5
O=C(C1=C[C@H](c2ccc(C(F)(F)F)cc2)C[C@H](OCc2ccc(CO)cc2)O1)N1CCN(Cc2ccc3c(c2)OCO3)CC1,-13%,10µM*,-11%,-1%,0,2
Cc1[nH]c2ccccc2c1C(c1ccccc1)c1ccc(Cl)s1 (stereo not given),-97%,10µM*,-13%,.,-1,1
COc1ccccc1NC(=S)NCCSc1ccc(Cl)cc1,i,1%,2%,10%,1,-6
Cc1nc2nc(C)n(CCN3CCOCC3)c(=O)c2c(-c2cccc([N+](=O)[O-])c2)c1C(=O)CCCCCCCCCCN1CCC(c2ccccc2)(c2ccccc2)CC1,i,2.8µM*,?,-9%,.,.
C=CC[C@H](CC(=O)NCCO)C(=O)N[C@H](COC(=O)[C@@H](CC=C)Cc1ccc(F)cc1)Cc1ccccc1,i,10µM*,?,4%,.,.
Nc1nnnn1/N=C/C(Br)=C/c1ccccc1,-13%,?,?,-35%,0,2
COC(=O)c1c(-c2ccc(Cl)cc2)noc1N1CCN(c2cccc(C(F)(F)F)c2)CC1,-33%,-16%,-4%,.,1,-1
CC12CCC(=O)N1C(C(=O)Nc1nc3ccc(Cl)cc3s1)CS2 (stereo not given),-60%,2.8µM*,-3%,16%,0,7
COc1ccc(-c2ccc3c(N)c(C(=O)c4ccc(OC)c(OC)c4)sc3n2)cc1,-17%,25%,51%,1%,15,4
CCc1ccc(CNC(=O)C2CCCN(c3nnc(C)c4c(C)n(-c5ccc(OC)cc5)nc34)C2)cc1 (stereo not given),-66%,22%,-2%,.,-1,8
CSCc1c(C(=O)N2CCCc3ccccc32)oc2ccccc12,-1%,8.9µM*,-1%,7%,0,3
CCCCN1CC(c2nc3ccccc3n2CCCCOc2cc(C)cc(C)c2)CC1=O (stereo not given),-21%,10µM*,-11%,.,0,-2
COc1cc(O)c(C(CC(=O)N2CCCCC2)c2cc(OC)c(OC)c(OC)c2)c(OC)c1 (stereo not given),2%,3%,-12%,-2%,0,-1
CCOC(=O)N1CCC(NC(=O)c2ccc3c(c2)N(Cc2ccc(F)cc2)C(=O)c2ccccc2S3=O)CC1 (stereo not given),i,1%,5%,2%,1,37*
C=CCOc1ccccc1CN1CCC(Oc2ccc(C(=O)N3CCCC3)cc2)CC1,2%,?,-24%,1%,0,-1
O=C(NCCN1CCN(c2ccccc2)CC1)Nc1cccc(Cl)c1,-10%,2.5µM*,-19%,23%,1,5

# Bioassay records from PubChem.
